# Assay outcomes: PubChem, Broad Institute
# Shown are actives, neighbours in structure and some others; about 3.7% of the full set was active somewhere.
# Wnt act: Wnt/beta-catenin pathway activation; Wnt/beta-catenin reporter cell assay, activator, plate reader; activation, % at 9.35 µM; actives 1.2% (n = 300,000); AID 743398; in the data active = activation above about 30%, passing the limit was not always enough; inconclusive = no clear call, values can overlap the other calls
# MLL AF4-AF9 inh: inhibitors of human MLL-AF4/AF9 interaction. inhibition, % at 10 µM. AlphaScreen, biotin-AF4 peptide binding to FLAG-AF9. P42568. actives 0.47% (n = 350,000). AID 651704;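 active = every replicate reaching a set inhibition limit, whatever the replicate mean, cut at about 25% in these data; inconclusive = mean inhibition reaches that limit but some replicates miss it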
# Target sequence (P42568 whole entry, looked up): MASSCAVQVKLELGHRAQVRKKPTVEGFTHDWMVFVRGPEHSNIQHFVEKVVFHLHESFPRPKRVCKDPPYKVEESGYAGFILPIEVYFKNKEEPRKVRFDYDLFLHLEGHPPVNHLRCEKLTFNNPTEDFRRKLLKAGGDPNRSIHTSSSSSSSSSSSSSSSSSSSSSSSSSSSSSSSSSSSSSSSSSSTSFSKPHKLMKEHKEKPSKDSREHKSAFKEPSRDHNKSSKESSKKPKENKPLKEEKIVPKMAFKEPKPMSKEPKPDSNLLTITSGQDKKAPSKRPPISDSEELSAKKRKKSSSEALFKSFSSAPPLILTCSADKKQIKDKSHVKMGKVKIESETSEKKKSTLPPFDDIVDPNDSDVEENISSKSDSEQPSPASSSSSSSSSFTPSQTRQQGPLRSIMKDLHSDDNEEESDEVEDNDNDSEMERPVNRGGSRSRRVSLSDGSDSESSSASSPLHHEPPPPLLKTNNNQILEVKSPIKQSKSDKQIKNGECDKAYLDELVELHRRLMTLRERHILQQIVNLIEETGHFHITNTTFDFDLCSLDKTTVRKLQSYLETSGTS
# Ecoli rRNA inh: inhibitors of bacterial rRNA selective over humanized ribosomes | E. coli WT GFP vs humanized-ribosome RFP mutants, fluorescence, 24 h; hits give low values; DMSO median 0, no signal -100 | actives 1.6% (n = 350,000) | AID 720706 | GFP signal change (wild-type ribosome), % (concentration not given with the values);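 active = significant combined selectivity score with lowered wild-type GFP, culture density cut under 30%, mutant RFP and density less affected; inactive = any of these conditions unmet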
# esBAF inh: inhibitors of esBAF chromatin remodeling in mouse ES cells. Bmi1-luciferase knock-in reporter, 24 h; 100% = twice the neutral-well signal. reporter increase, % at 12.5 µM. actives 2% (n = 350,000). AID 602393; in the data active = activation above about 40%; inconclusive = no clear call, values can overlap the other calls;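 also: a rise in the Bmi1 reporter signal indicates esBAF inhibition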
# MITF TRPM1 HTS: activators of MITF-driven TRPM1 promoter activity in SK-MEL-5 cells; activation, % at 12.5 µM; SK-MEL-5 TRPM1-promoter luciferase, 24 h; % of positive control, neutral wells = 0; actives 0.75% (n = 300,000); AID 588334;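 active = mean activation of at least 80% with every replicate also reaching 80%; inconclusive = mean reaches 80% but some replicate falls short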
# Numbers stand for hits; n = inactive; u = inconclusive; x = not tested or not shown; ! = not active in a repeat.
SMILES,Wnt act,MLL AF4-AF9 inh,Ecoli rRNA inh,esBAF inh,MITF TRPM1 HTS
COc1ccc(-c2ccc3c(c2)[C@H]2[C@H](CCN2C(=O)C2CCCC2)[C@H](CO)N3C)cc1,x,25.7,n,x,x
CCC(=O)N1N=C(c2ccc(C)cc2)CC1c1ccco1 (configuration not stated),n,n,n,x,n
O=C(c1ccccn1)c1ccc2ccccc2n1,44,x,n,x,x
CCCNC(=O)C1CC(=O)N(c2ccc(OCc3ccc(F)cc3)cc2)C1 (configuration not stated),n,n,n,u,n
CC1CCCCN1C(=O)COC(=O)c1ccc(N2CCCC2=O)cc1 (configuration not stated),n,n,n,n,n
Cn1/c(=N/NC(=O)c2ccccc2Br)sc2ccccc21,51.0,n,n,x,n
O=C1CCCN1c1ccc(S(=O)(=O)N2CCCCC2)cc1,n,n,n,n,n
O=C(Nc1nnc(C23CC4CC(CC(C4)C2)C3)s1)c1ccco1,41!,x,x,n,n
Cc1ccc(N2CCN(C(=O)c3cn(CC4CCCCC4)nn3)C(C)C2)cc1 (configuration not stated),40,n,n,x,n
C[C@H](CO)N1C[C@H](C)[C@@H](CN(C)Cc2ccc(Oc3ccccc3)cc2)Oc2ccc(N(C)C)cc2C1=O,x,37,n,n,x
O=C(OCc1ccccc1)/C(=C/c1cccc(Br)c1)NC(=O)c1ccco1,n,n,-29,n,n
C[C@H](CO)N1C[C@H](C)[C@@H](CN(C)Cc2ccc(-c3ccccc3)cc2)Oc2ccc(N(C)C)cc2C1=O,x,29,n,n,x
CN1CCN(CCCN2c3ccccc3Sc3ccc(C(F)(F)F)cc32)CC1,n,27!,n,n,n
C[C@H](CO)N1C[C@H](C)[C@@H](CN(C)S(=O)(=O)c2cn(C)cn2)Oc2cc(C#Cc3ccc(F)cc3)ccc2S1(=O)=O,x,n,n,n,x
COC(=O)c1cc(S(=O)(=O)N2CCCC2)c(Cl)cc1Cl,n,n,n,n,x
N#Cc1nc(COc2ccccc2Cl)oc1N1CCCCCC1,n,n,n,n,n
COc1cccc(C(=O)Nc2ccc3c(c2)C(=O)N(C)[C@@H]2CC[C@@H](CC(=O)N[C@@H](C)c4ccccc4)O[C@@H]2CO3)c1,x,n,n,n,x
Cc1noc(C)c1NC(=O)Nc1ccc2c(c1)C(=O)N([C@H](C)CO)C[C@H](C)[C@H](CN(C)Cc1ccc3c(c1)OCO3)OCCCC[C@H](C)O2,x,x,n,n,x
O=C(NCC1CC1)[C@@H]1[C@@H](CO)[C@@H]2Cn3c(ccc(-c4ccccc4F)c3=O)[C@H]1N2Cc1ccccc1,x,n,n,n,x
CC(C)Oc1cccc(C(=O)C2CCCN(Cc3cnn(C(C)C)c3)C2)c1 (configuration not stated),n,n,n,x,n
COCCn1c(-c2ccccc2)nc2ccccc21,n,x,x,n,n
O=C(OCc1ccccc1)N1CCC2CC1c1cc(N3CCOCC3)ccc12 (configuration not stated),n,n,n,n,n
COc1cc(OC)c(C(=O)/C=C/c2ccc(OCc3ccccc3)c(OC)c2)c(OC)c1,n,n,n,n,x
C=CCNC(=S)N1CCN(c2cccc(C(F)(F)F)c2)CC1,n,n,n,n,n
COc1ccccc1N(C)S(=O)(=O)c1ccc(C(=O)Nc2cccc(Br)c2)cc1,n,n,-34,n,n
SMILES,Wnt act,MLL AF4-AF9 inh,Ecoli rRNA inh,esBAF inh,MITF TRPM1 HTS
CC(=O)c1ccc2c(c1)Cc1cc(C(C)=O)ccc1-2,46,x,x,x,93
O=C(c1ccc2c(=O)n(C3CCCC3)c(=S)[nH]c2c1)N1CCCCCC1,n,n,-28,x,n
CCN(CC)CC(O)Cn1c(C)c(-c2ccccc2)c2cc([N+](=O)[O-])ccc21 (configuration not stated),n,37,n,n,n
COc1ccc(S(=O)(=O)N(C)C[C@H]2Oc3c(NC(=O)C4CCOCC4)cccc3C(=O)N([C@@H](C)CO)C[C@H]2C)cc1,x,n,n,n,x
Cc1ccccc1CN(C)CC(=O)Nc1cccc(S(=O)(=O)N(C)c2ccccc2)c1,n,n,-21,x,n
Clc1ccccc1-c1nc2ccccc2[nH]1,48,n,n,x,x
CCCn1cccc(C(=O)Nc2ccc(OC)cc2)c1=O,n,n,n,n,n
CC(NC(=S)NC(=O)c1ccccc1)c1ccccc1 (configuration not stated),n,n,n,n,n
CN(CC(=O)Nc1ccccc1Br)C(=O)c1ccccc1OCc1ccc(F)cc1,n,n,n,n,n
CC1(C(=O)NCc2cccs2)Cc2c(-c3ccc(C(N)=O)cc3)ccnc2O1 (configuration not stated),n,n,n,n,x
CCOC(=O)C1=CCC2C(=O)N(CC)C(=O)C12 (configuration not stated),n,n,n,n,x
CC1CCc2c(sc3nc(C4CC4)nc(N4CCN(C(=O)c5ccco5)CC4)c23)C1 (configuration not stated),n,x,x,n,n
C=CCc1ccc(OCC(O)COCC)c(OC)c1 (configuration not stated),x,x,x,41,93
